Results from PubChem BioAssay (NCI).
Compounds without any hit were thinned out: in the full panel of roughly 79,000, 15% have a hit. Cut-off read from the data, not from the text of the source: active = growth inhibition above about 70%; inactive = the rest.

What was measured:
[1] = NCI Yeast Anticancer Drug Screen. Data for the rad50 strain (AID 155);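 note: 0% = growth of vehicle-only cultures of the same strain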; settings: S. cerevisiae rad50 strain growth inhibition; at 50.0 µM; active compounds read high
Summary of the method: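 A DNA repair-deficient yeast mutant serves as the test organism; compound-induced growth inhibition is calculated against vehicle-treated cells.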

[2] = NCI Yeast Anticancer Drug Screen. Data for the mec2-1 strain (AID 157); settings: S. cerevisiae mec2-1 strain, at 50.0 µM, active compounds read high
Summary of the method: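 Compounds were applied to mec2-1 yeast cells. Their growth was then compared with that of vehicle-treated cultures to give growth inhibition.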

[3] = NCI Yeast Anticancer Drug Screen. Data for the sgs1 mgt1 strain (AID 161);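 note: 0% = growth of cultures given vehicle only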; settings: S. cerevisiae sgs1 mgt1 strain, at 50.0 µM, active compounds read high
Summary of the method: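 Compounds are added to genetically altered yeast, and growth is compared with cultures given vehicle alone to give percent inhibition.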

[4] = NCI Yeast Anticancer Drug Screen. Data for the cln2 rad14 strain (AID 165);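 note: 0% = growth equal to vehicle treated cultures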; settings: S. cerevisiae cln2 rad14 strain, at 50.0 µM, active compounds read high
Summary of the method: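 Strain: cln2 rad14 yeast, altered in cell cycle control and DNA damage repair. Read-out: growth inhibition vs vehicle.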

[5] = NCI Yeast Anticancer Drug Screen. Data for the bub3 strain (AID 167); settings: S. cerevisiae bub3 mutant strain, at 50.0 µM, active compounds read high
Summary of the method: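 Inhibition values come from growth of compound-treated mutant yeast normalised to vehicle-treated controls.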

[6] = NCI Yeast Anticancer Drug Screen. Data for the mlh1 rad18 strain (AID 175); settings: S. cerevisiae mlh1 rad18 strain growth inhibition; at 50.0 µM; active compounds read high
Summary of the method: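 A repair-deficient yeast strain is exposed to test compound, and growth is scored relative to vehicle-treated controls.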

Measured: growth inhibition

C/C(=N/S(=O)(=O)c1ccc(C)c(C)c1)OC(C)C
inactive: [1] 2.6% | [2] 6.9% | [3] 7.95% | [4] -55.1% | [5] 13.1% | [6] -1.2%

COC(=O)[C@H]1[C@H]2C[C@@H]3c4[nH]c5cc(OC)ccc5c4CCN3C[C@H]2C[C@@H](OC(=O)c2cc(OC)c(OC)c(OC)c2)[C@@H]1OC
inactive: [1] 16.5% | [2] -14.2% | [3] -8.9% | [4] -3.65% | [5] 25.7% | [6] 12.8%

Cc1cccc(NC(=O)C(C)C)c1
inactive: [1] 24.3% | [2] 19.4% | [3] 11.8% | [4] -2.35% | [5] -43.9% | [6] -33%

CC(C)C(NC(=O)C(Cc1ccccc1)NC(=O)[C@H]1CCC[C@H]1NC(=O)C(Cc1ccc(OC(C)(C)C)cc1)NC(=O)OC(C)(C)C)C(N)=O (stereo not given in full)
inactive: [1] -11.2% | [2] -6.7% | [3] -15.8% | [4] 18.7% | [5] -7.65% | [6] -0.2%

CC(C)(C)NC(=O)Oc1ccccc1C(N)=O
inactive: [1] 4.4% | [2] -3.45% | [3] -5.2% | [4] -78.4% | [5] 4.9% | [6] -11.7%

CC(=O)OC1CC(c2ccccc2)=NO1 (stereo not given)
inactive: [1] -12.8% | [2] -21.5% | [3] -8.6% | [4] -21.9% | [5] -10.8% | [6] -12.4%

O=C(C[N+]1(c2ccccc2)CCOCC1)c1ccccc1
inactive: [1] 28.4% | [2] 5.6% | [3] -13.8% | [4] 4.7% | [5] -4.25% | [6] 21.1%

NC(=O)c1ccc[n+](CCCCCCCCCCC(=O)[O-])c1
inactive: [1] -7% | [2] 7.05% | [3] 0.8% | [4] -15% | [5] 4.75% | [6] 1.95%

N#CC(C#N)=C(O)/C(=C/c1ccc(Cl)cc1Cl)NC(=O)c1ccccc1
inactive: [1] 9.4% | [2] 1.15% | [3] -7.9% | [4] 7.9% | [5] -13.3% | [6] 14.3%

C=CCC12CCC(=O)[C@@]1(C)CC=C(O)C2=O (stereo not given in full)
inactive: [1] 8.6% | [2] -2.8% | [3] 17.2% | [4] -18.2% | [5] 0.6% | [6] 0.9%

Cc1cccc(C(=O)OC(=O)c2cccc(C)c2)c1
inactive: [1] -3.85% | [2] -37% | [3] -9.75% | [4] -6% | [5] -23.9% | [6] 10.3%

S=C(Nc1cccc2ccccc12)N1CCCCC1
inactive: [1] 51.7% | [2] 39% | [3] 50.7% | [4] 18.1% | [5] 61% | [6] 35.7%

CCOC(=O)C1CC1OCc1ccccc1 (stereo not given)
inactive: [1] -0.2% | [2] 11.7% | [3] 4.9% | [4] -15.9% | [5] 4% | [6] 5.3%

O=C(N/C(=C\c1ccc([N+](=O)[O-])cc1)c1nc2ccccc2[nH]1)c1ccccc1
inactive: [1] 29.1% | [2] 6.55% | [3] 8.35% | [4] -37.9% | [5] 17.9% | [6] 23.8%

CCOCc1ccccc1C(O)(c1ccc(OC)cc1)c1ccccc1OC (stereo not given)
inactive: [1] 37.6% | [2] 16.3% | [3] 40.9% | [4] 50.8% | [5] 6.85% | [6] 57.4%

C=C(CCC(Cl)C(O)CO)[Si](C)(C)C (stereo not given)
inactive: [1] 37.5% | [2] -19.2% | [3] 52% | [4] 45.3% | [5] 49.2% | [6] 48.6%

O.[Cl][Co]([Cl])[Cl].c1c[nH]cn1.c1c[nH]cn1
inactive: [1] -0.85% | [2] -5.6% | [3] 15% | [4] 1.95% | [5] 8.4% | [6] -2.7%

CCC/C=C(/C=N/Nc1ccc([N+](=O)[O-])cc1[N+](=O)[O-])CC
inactive: [1] 16.4% | [2] -10.7% | [3] -7.8% | [4] 32.6% | [5] 0.75% | [6] 4.05%

COC1CCC(C(C)(C)C)CC1 (stereo not given)
inactive: [1] 2.45% | [2] -11.6% | [3] 0.15% | [4] -3.8% | [5] 5.85% | [6] -21.7%

CO[C@@H]1C2C3c4ccccc4C(c4ccccc43)C2[C@H](OC)[C@H]2OC(c3ccccc3)O[C@H]21 (stereo not given in full)
inactive: [1] -13.4% | [2] -14.9% | [3] 7.15% | [4] 10% | [5] 2.15% | [6] -2.65%
